DT40 TDP1 CPT: growth inhibition of DT40 Tdp1-/-;hTDP1 cells with camptothecin (screen for TDP1 inhibitors); 420,000 tested, 12% active; Potency, µM (highest dose often 46.2 µM), inactives show at the top dose activity change, negative = growth inhibition, most hits filed as inhibitors; chicken DT40 Tdp1-/-;hTDP1 cells + 20 nM CPT, ATP luminescence, 48 h; further: potency means the concentration at half of the fitted maximal effect; nearly all actives have a fitted effect of over 55% in size
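Cell growth measured by CellTiter-Glo luminescence after a minimum 48 h, 37 C compound exposure with 20 nM CPT in Tdp1-knockout DT40 cells stably expressing hTDP1, seeded 400/well; qHTS titration format.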
DT40 TDP1 no CPT: qHTS for Inhibitors of human tyrosyl-DNA phosphodiesterase 1 (TDP1): qHTS in cells in absence of CPT | DT40 Tdp1-/- hTDP1 cells, no CPT, ATP luminescence, 48 h | 420,000 tested, 15% active | AID 686978, 2013 | Potency, µM (series often up to 46.2 µM), inactives show at the top dose activity change, negative = growth inhibition, most hits filed as inhibitors; further: potency means the concentration at half of the fitted maximal effect; nearly all actives have a fitted effect of over 55% in size
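Stably hTDP1-transfected Tdp1-null chicken DT40 cells were treated with library compounds minus camptothecin and grown for at least 48 hr at 37 °C, after which cellular ATP was quantified by luminescence.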
uPA surface inh: blocks generation of uPA at the cell surface. cell surface uPA generation assay, qHTS. Potency, µM (series often up to 38.3 µM), for the others: at the top dose activity change, negative = inhibition, hits mostly inhibitors. 330,000 tested, 0.31% active. AID 540303; active means well fitted inhibition curve with a large enough effect; inconclusive means small, poorly fitted or top-dose-only effect; inactive means no such curve, though single readings can be large or run the other way; tested in mouse RAW 264.7 cells; further: potency means the concentration at half of the fitted maximal effect; nearly all actives have a fitted effect of over 55% in size
HT1080NT lethal: kills 2HG-producing HT-1080-NT fibrosarcoma cells; HT-1080-NT fibrosarcoma viability, CellTiter-Glo ATP luminescence, 48 h; Potency, µM (doses to about 46.1 µM), without a hit: at the highest dose activity, negative = less viability, usual class: cytotoxic; 360,000 tested, 1.6% active; AID 686970;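 further: NT is the 2HG producing partner of a matched IDH1 knockdown line; potency means the concentration at half of the fitted maximal effect; 0% = DMSO-treated cells and -100% = media-only wells without cells; nearly all actives have a fitted effect of over 55% in size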
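Read-out is CellTiter-Glo luminescence after 10 minutes at room temperature, following 48 hours' compound treatment of HT-1080-NT cells (750 cells/well, RPMI, 5% FBS, 37 degrees C).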
HT1080 IDH1KD tx: kills HT-1080 cells with IDH1 knockdown | 360,000 tested, 2% active | HT-1080 IDH1 knockdown viability, ATP luminescence, 48 h | Potency, µM (titrated, usually from 46.1 µM), for inactives: at the highest dose activity, negative = toxicity, usual class: cytotoxic;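 further: potency means the concentration at half of the fitted maximal effect; 0% = DMSO wells and -100% = cell-free medium wells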
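After a 2 h attachment period, IDH1KD HT-1080 cells took pin-transferred compound for 48 h at 37 °C; ATP-based luminescence after 10 min room-temperature reagent incubation reported viability.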
IL-1B inflam inh: inhibitors of inflammasome signaling (IL-1 beta secretion). THP-1 LPS/ATP IL-1B secretion, AlphaLISA, 16 h; stronger effect = lower value. activity change, % at 57.5 µM. 360,000 tested, 4.7% active; in the data active means activity change below about -50%; inconclusive means mostly about -30% to -49%
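THP-1 cells pretreated 1 hr with compounds (up to 57.5 uM final), then stimulated with LPS (250 ng/mL final) plus ATP (1.25 mM final); secreted IL-1B measured by AlphaLISA after 16 hr, decreased signal indicating inhibition.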
An asterisk follows results filed as active; ? = inconclusive; · = no result given. Shown are actives, neighbours in structure and some others; about 19% of the full set was active somewhere. Unless noted, the call rests on the fitted dose curve; in most records, active means well fitted curve in the direction sought with a large enough effect; inconclusive means small, poorly fitted or top-dose-only effect, or another doubt; inactive means no such curve, though single readings can be large; an effect the other way counts as inactive or inconclusive. Unless noted, on the % scale 0 is the no-effect control and ±100 the full control effect.

SMILES | DT40 TDP1 CPT | DT40 TDP1 no CPT | uPA surface inh | HT1080NT lethal | HT1080 IDH1KD tx | IL-1B inflam inh
Cc1cc(OC(=O)c2ccco2)c2c3c(c(=O)oc2c1)CCCC3 | 12µM* | 10µM* | -6% | 1% | 2% | -25
CCOC(=O)C1(CCOc2ccccc2)CCN(C(C)CSC)CC1 (stereo not given) | ? | ? | ? | -15% | -4% | 12
CCOC(=O)c1ccc(NC(=O)CCc2nc(-c3ccc(C)cc3)no2)cc1 | ? | 21µM* | · | ? | ? | -69*
COC(=O)C1=C(c2ccc(OCc3ccccc3)cc2)C[C@@H]2CC[C@H]1N2C(=O)NCc1ccc(C(C)(C)C)cc1 | 12µM* | 9.2µM* | · | -16% | -27% | 37
CCOc1ccc(N=C2SCCCN2C)cc1 | -29% | ? | 5% | 17% | 17% | -3
Nc1ccccc1C(=O)OCc1ccc([N+](=O)[O-])cc1 | -1% | -4% | -3% | 2% | -24% | -17
C#CCOCCOCCOCCNc1nc(N2CCN(C(=O)CCCCCCCCCCNC(=O)[C@H](CCCCN)n3cc(C[C@@H](C)CC)nn3)CC2)nc(N2CCN(C(=O)CCCCCCCCCCNC(=O)[C@H](CCCCN)n3cc(C[C@@H](C)CC)nn3)CC2)n1 | 8.2µM* | 9.2µM* | ? | ? | ? | -66*
Cc1cccc(C)c1-n1nnnc1C(CCc1ccccc1)N1CCC2(CC1)C(=O)NCN2c1ccccc1 (stereo not given) | ? | ? | · | 1% | 2% | 6
Cc1cc(C)cc(NC(=S)NC2CC3CCC(C2)N3Cc2ccco2)c1 (stereo not given) | ? | 16µM* | -6% | -9% | 17% | 0
C[C@@H]1CN(CCCn2c3ccccc3c3ccccc32)C[C@H](C)N1 | 7.5µM* | 8.4µM* | · | · | · | ·
CCC1CN1P(=O)(c1ccccc1)N1CC1CC (stereo not given) | -32% | -27% | 1% | 3% | 18% | -5
O=C(COC(=O)Cc1ccccc1)Nc1cc(S(=O)(=O)N2CCCCC2)ccc1Cl | -7% | -18% | 2% | 0% | 7% | -9
Oc1ccccc1-c1ccccc1 | 0% | -10% | · | · | · | ·
COC(=O)C12CCc3c(ccc4cc(OC)ccc34)C1=CC(=O)C2 (stereo not given) | -15% | ? | 2% | 12% | 2% | -2
C=CCN1CC[C@]23c4c5ccc(O)c4OC2C(O)C=CC3[C@H]1C5 (stereo not given in full) | -1% | -16% | 0% | 21% | 0% | 0
Fc1ccc(CCNCc2ccccc2Cl)cc1 | -28% | -24% | 1% | -2% | -6% | -6
C#C[C@]1(O)CC[C@H]2[C@@H]3[C@H](O)C[C@H]4C[C@@H](O)CC[C@]4(C)[C@H]3CC[C@@]21C | -23% | ? | · | -2% | -1% | 12
CC[n+]1c(SC)ccc2cc(OC)ccc21 | ? | 16µM* | -8% | -1% | 0% | 6
CCOC(=O)C1=C(C)OC(N)=C(C(=O)OCC)C12C(=O)Nc1ccc(Br)cc12 (stereo not given) | ? | ? | 3% | 0% | -1% | 40
Nc1cc(SCc2ccc(Cl)cc2Cl)ncn1 | -7% | ? | -2% | -19% | -17% | -27
COc1ccc(C(=O)Nc2ccc3c(c2)N(C)C(=O)c2ccccc2S3)cc1OC | 2.9µM* | 2.6µM* | · | · | · | ·
COc1ccc(NP(=O)(Oc2ccc(Cl)cc2)Oc2ccc(Cl)cc2)cc1OC | 18µM* | 26µM* | 2% | ? | ? | ?
CCC1CO/C(=C(\C(Cl)=C(Cl)Cl)[N+](=O)[O-])N1Cc1ccc(Cl)nc1 (stereo not given) | -16% | 2% | -11% | 18% | 13% | 64
CCOC(=O)c1cnc2c(ccc3ccccc32)c1Nc1ccc(C(C)=O)cc1 | ? | 23µM* | · | · | · | ·
COc1ccc(S(=O)(=O)NC(CC(=O)N2CCC3(CC2)OCCO3)C(C)C)cc1 (stereo not given) | -5% | 5% | 2% | -13% | -1% | 4
SMILES | DT40 TDP1 CPT | DT40 TDP1 no CPT | uPA surface inh | HT1080NT lethal | HT1080 IDH1KD tx | IL-1B inflam inh
Cc1cccc(-n2c(C)nc3ccccc3c2=O)n1 | 0% | -2% | 4% | 11% | 18% | -1
CCOP(=S)(OCC)SCSc1ccc(Cl)cc1 | -10% | -7% | · | · | · | ·
COc1ccc(NP(=O)(Oc2ccccc2OC)Oc2ccccc2OC)cc1 | ? | 16µM* | 4% | 1% | -14% | 0
CCCCn1c(O)c(/C=N/N2CCOCC2)c(=O)[nH]c1=S | -6% | -3% | 16% | 14% | 8% | -12
CC(C)NCC(O)c1ccc(C2CCCC2)cc1 (stereo not given) | 16µM* | 16µM* | -4% | ? | -22% | ?
CC1CN(c2ccc([N+](=O)[O-])c3cccnc23)CC(C)N1 (stereo not given) | -21% | 23µM* | 1% | -28% | -26% | -5
CCOC(=O)c1ccc(NC(=O)c2cccn(Cc3ccccc3F)c2=O)cc1 | ? | 21µM* | · | · | · | ·
Cc1cc(OC(C)C(=O)NCc2cccnc2)c2c3c(c(=O)oc2c1)CCC3 (stereo not given) | -9% | 9% | 2% | 4% | -1% | -2
O=C1c2ccccc2C(=O)N1SC1CCCCC1 | 3.7µM* | 3.7µM* | -4% | -15% | -2% | 73
COc1ccc(C(CC(=O)c2ccc3c(c2)OCO3)c2c(O)c3ccccc3oc2=O)cc1OC (stereo not given) | -19% | 23µM* | · | -5% | 2% | 0
CCN(C(=O)CSc1ncccc1C(=O)Oc1cccc([N+](=O)[O-])c1)c1cccc(C)c1 | -10% | ? | -6% | 0% | 1% | -55*
CN1CCN(c2ccc(Cl)cc2N)CC1 | -4% | -25% | 2% | -18% | 0% | -17
CC(=NCc1ccco1)c1c(O)n(-c2ccc(C)cc2)c(=O)[nH]c1=O | -7% | 11% | 9% | -12% | 5% | ?
CCOP(=O)(OCC)C(Cc1ccc(OC)c(OC)c1)N=C(c1ccccc1)c1ccccc1 (stereo not given) | ? | ? | · | -11% | -14% | -11
CCOC(=O)C1C(C=C(C)C)C1(C)C (stereo not given) | -5% | 17% | · | · | · | ·

Screening data (PubChem)
